According to the supplement of paper PMC10037445:
Whole data set: some 2,900 compounds, median “NF-kB SEAP reporter activity, fold change vs agonist alone” near 0.99, cut for the highest 2% near 2.6. Many of the other results were omitted from the sample, so the highest values are more common in it than they were.

Legend:
[1] = tested on: RAW-Dual; test: NF-kB SEAP reporter activity, fold change vs agonist alone; cytotoxicity flag (confluency mask): not cytotoxic; higher = enhanced NF-kB activity
Summary of the method: (§1)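 Reporter activity is given as fold change relative to agonist-alone wells. To measure it, 50 nL of library stock was pin-tooled onto RAW-Dual macrophages (50,000 cells/well, DMEM, 384-well plates), a PRR agonist followed 1 h later, and cells stayed at 37 °C, 5% CO2. Twenty hours on, supernatant was assayed for IRF (QuantiLuc luminescence) and NF-κB (QuantiBlue, 620 nm absorbance), and wells under 70% of agonist-control IncuCyte confluency in both mask sets were marked cytotoxic.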

[2] = tested on: RAW-Dual; test: NF-kB SEAP reporter activity, fold change vs agonist alone; higher = enhanced NF-kB activity
Summary of the method: as §1

[3] = tested on: RAW-Dual; test: NF-kB SEAP reporter activity, fold change vs agonist alone; cytotoxicity flag (confluency mask): cytotoxic (confluency <70% of control); higher = enhanced NF-kB activity
Summary of the method: as §1

[4] = agonist: ODN 1826 (TLR9) 0.5 ug/mL
[5] = agonist: Pam2CSK4 (TLR2/6) 0.1 ug/mL
[6] = agonist: Pam3CSK4 (TLR2/1) 0.1 ug/mL
[7] = library stock concentration (final ~1000-fold dilution): 10 mM, cytotoxicity flag (confluency mask): not cytotoxic, agonist: Imiquimod (TLR7) […]
[8] = library stock concentration (final ~1000-fold dilution): 10 mM, cytotoxicity flag (confluency mask): not cytotoxic, agonist: MPLA (TLR4) […]

For `CCOC(=O)/C=C/c1ccc(O)c(OC)c1` (library stock concentration (final ~1000-fold dilution): 10 mM), the “NF-kB SEAP reporter activity” value ([1]; agonist: LPS (TLR4) 0.1 ug/mL) was 0.998, the “NF-kB SEAP reporter activity” value [1, 4] was 1.03 and the “NF-kB SEAP reporter activity” value [1, 5] was 0.959. For the same molecule, the “NF-kB SEAP reporter activity” value [1, 6] was 1.07.

In the case of `CCOC(=O)/C=C/c1ccc(O)c(OC)c1`, the “NF-kB SEAP reporter activity” value [2, 7] is reported as 1.08 and the “NF-kB SEAP reporter activity” value [2, 8] is reported as 1.2.

In the case of `COc1cc2nccc(Oc3ccc(NC(=O)Nc4ccc(F)cc4F)c(F)c3)c2cc1OC`, the “NF-kB SEAP reporter activity” value ([2]; library stock concentration (final ~1000-fold dilution): 10 mM, cytotoxicity flag (confluency mask): cytotoxic (confluency <70% of control), agonist: Imiquimod (TLR7) […]) is reported as 0.799 and the “NF-kB SEAP reporter activity” value ([2]; library stock concentration (final ~1000-fold dilution): 10 mM, cytotoxicity flag (confluency mask): cytotoxic (confluency <70% of control), agonist: MPLA (TLR4) […]) is reported as 0.975.

In the case of `COc1ncc(-c2ccc3nccc(-c4ccnnc4)c3c2)cc1NS(=O)(=O)c1ccc(F)cc1F`, the “NF-kB SEAP reporter activity” value [2, 7] is reported as 0.912 and the “NF-kB SEAP reporter activity” value [2, 8] is reported as 0.957.

For `COc1cc2nccc(Oc3ccc(NC(=O)Nc4ccc(F)cc4F)c(F)c3)c2cc1OC` (library stock concentration (final ~1000-fold dilution): 10 mM), the “NF-kB SEAP reporter activity” value ([3]; agonist: LPS (TLR4) 0.1 ug/mL) was 0.806, the “NF-kB SEAP reporter activity” value [3, 4] was 0.587 and the “NF-kB SEAP reporter activity” value [3, 5] was 0.463. The “NF-kB SEAP reporter activity” value [3, 6] was 0.717.

In the case of `COc1ncc(-c2ccc3nccc(-c4ccnnc4)c3c2)cc1NS(=O)(=O)c1ccc(F)cc1F` (library stock concentration (final ~1000-fold dilution): 10 mM), the “NF-kB SEAP reporter activity” value ([1]; agonist: LPS (TLR4) 0.1 ug/mL) is reported as 6.18, the “NF-kB SEAP reporter activity” value [1, 4] is reported as 0.959 and the “NF-kB SEAP reporter activity” value [1, 5] is reported as 2.26. The “NF-kB SEAP reporter activity” value [1, 6] was 0.801.

For `CC1CNCCCN1S(=O)(=O)c1cccc2cncc(F)c12.Cl.O.O` (stereo unspecified) (library stock concentration (final ~1000-fold dilution): 10 mM), the “NF-kB SEAP reporter activity” value ([1]; agonist: LPS (TLR4) 0.1 ug/mL) was 1.11, the “NF-kB SEAP reporter activity” value [1, 4] was 0.99 and the “NF-kB SEAP reporter activity” value [1, 5] was 1.27. For the same molecule, the “NF-kB SEAP reporter activity” value [1, 6] was 1.5.

With `CC1CNCCCN1S(=O)(=O)c1cccc2cncc(F)c12.Cl.O.O` (stereo unspecified) the “NF-kB SEAP reporter activity” value [2, 7] was 1.01 and the “NF-kB SEAP reporter activity” value [2, 8] was 1.08.

With `COC(=O)NC(C(=O)N1CCCC1c1ncc(-c2ccc(-c3ccc(-c4cnc(C5CCCN5C(=O)C(NC(=O)OC)C(C)C)[nH]4)cc3)cc2)[nH]1)C(C)C.Cl.Cl` (stereo unspecified) (library stock concentration (final ~1000-fold dilution): 10 mM) the “NF-kB SEAP reporter activity” value ([1]; agonist: LPS (TLR4) 0.1 ug/mL) was 1.85, the “NF-kB SEAP reporter activity” value [1, 4] was 0.91 and the “NF-kB SEAP reporter activity” value [1, 5] was 1.02. The “NF-kB SEAP reporter activity” value [1, 6] was 0.606.

With `COC(=O)NC(C(=O)N1CCCC1c1ncc(-c2ccc(-c3ccc(-c4cnc(C5CCCN5C(=O)C(NC(=O)OC)C(C)C)[nH]4)cc3)cc2)[nH]1)C(C)C.Cl.Cl` (stereo unspecified) the “NF-kB SEAP reporter activity” value [2, 8] was 1.76.

With `CC(C)CN(CC(O)C(Cc1ccccc1)NC(=O)OC1CCOC1)S(=O)(=O)c1ccc(N)cc1` (stereo unspecified) the “NF-kB SEAP reporter activity” value [2, 7] was 1.3 and the “NF-kB SEAP reporter activity” value [2, 8] was 1.6.

In the case of `CC(C)CN(CC(O)C(Cc1ccccc1)NC(=O)OC1CCOC1)S(=O)(=O)c1ccc(N)cc1` (stereo unspecified) (library stock concentration (final ~1000-fold dilution): 10 mM), the “NF-kB SEAP reporter activity” value ([1]; agonist: LPS (TLR4) 0.1 ug/mL) is reported as 1.41, the “NF-kB SEAP reporter activity” value [1, 4] is reported as 1.74 and the “NF-kB SEAP reporter activity” value [1, 5] is reported as 1.45. The “NF-kB SEAP reporter activity” value [1, 6] was 1.32.

`CC1CCOC2Cn3cc(C(=O)NCc4ccc(F)cc4F)c(=O)c(O)c3C(=O)N12` (stereo unspecified) (library stock concentration (final ~1000-fold dilution): 2 mM) was tested, and the “NF-kB SEAP reporter activity” value ([1]; agonist: LPS (TLR4) 0.1 ug/mL) was 1.23, the “NF-kB SEAP reporter activity” value [1, 4] was 0.967 and the “NF-kB SEAP reporter activity” value [1, 5] was 0.958. For the same molecule, the “NF-kB SEAP reporter activity” value [1, 6] was 0.873.

In the case of `CC1CCOC2Cn3cc(C(=O)NCc4ccc(F)cc4F)c(=O)c(O)c3C(=O)N12` (stereo unspecified) (library stock concentration (final ~1000-fold dilution): 10 mM), the “NF-kB SEAP reporter activity” value ([1]; agonist: LPS (TLR4) 0.1 ug/mL) is reported as 0.989, the “NF-kB SEAP reporter activity” value [1, 4] is reported as 0.999 and the “NF-kB SEAP reporter activity” value [1, 5] is reported as 1.09. For the same molecule, the “NF-kB SEAP reporter activity” value [1, 6] was 0.921.

For `CC1CCOC2Cn3cc(C(=O)NCc4ccc(F)cc4F)c(=O)c(O)c3C(=O)N12` (stereo unspecified), the “NF-kB SEAP reporter activity” value ([2]; library stock concentration (final ~1000-fold dilution): 2 mM, cytotoxicity flag (confluency mask): not cytotoxic, agonist: MPLA (TLR4) […]) was 0.994, the “NF-kB SEAP reporter activity” value [2, 7] was 1.18 and the “NF-kB SEAP reporter activity” value [2, 8] was 0.999.
